Measurements: PubChem BioAssay AID1159580 (chemical genetic matrix, 2015)
Values joined by “and” are separate entries in the source; they are usually repeats but may differ in a detail not shown here. Identical values can stand only once. Among all 5,500 compounds or so, about 2,000 (36%) were called active. Roughly 18% stayed inconclusive and do not appear here. No stated cut-off is given here; in the data, active means normalized growth mostly below about 0.91 (no sharp cut-off); inconclusive means no clear call, values can overlap the other calls; inactive means mostly above about 0.92. This is one part of the list.

Assay: chemical genetic growth profiling, strain panel (AID 1159580);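 further: tested at 20 µM; growth read once vehicle control cultures reached saturation at 30 °C; 1 = growth at the plate median or of vehicle wells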
Details: S. cerevisiae deletion strains, growth OD

Measured: normalized growth

Nc1cc(-c2ccncc2)c[nH]c1=O
inactive: locus YBR021W, strain FUR4, stronger effect = lower value 0.952 | locus YBR171W, strain sec66, stronger effect = lower value 0.966 | locus YBR229C, strain ROT2, stronger effect = lower value 0.952 | locus YCL029C, strain bik1, stronger effect = lower value 0.988 | locus YCR088W, strain abp1, stronger effect = lower value 0.925 | locus YDL005C, strain med2, stronger effect = lower value 0.971 | locus YDL035C, strain GPR1, stronger effect = lower value 0.907 | locus YDL040C, strain nat1, stronger effect = lower value 0.936 | locus YDL074C, strain BRE1, stronger effect = lower value 0.913 | locus YDL101C, strain DUN1, stronger effect = lower value 0.994 | locus YDL185W, strain tfp1, stronger effect = lower value 0.973 | locus YDL192W, strain arf1, stronger effect = lower value 0.974 | locus YDR001C, strain nth1, stronger effect = lower value 0.972 | locus YDR101C, strain arx1, stronger effect = lower value 0.977 | locus YDR137W, strain rgp1, stronger effect = lower value 0.976 | locus YDR159W, strain sac3, stronger effect = lower value 0.928 | locus YDR162C, strain NBP2, stronger effect = lower value 0.949 | locus YDR195W, strain ref2 0.951 | locus YDR335W, strain msn5, stronger effect = lower value 0.934 | locus YDR502C, strain sam2, stronger effect = lower value 0.926 | locus YEL037C, strain rad23, stronger effect = lower value 0.937 | locus YEL061C, strain CIN8, stronger effect = lower value 0.98 | locus YER015W, strain faa2, stronger effect = lower value 0.993 | locus YER110C, stronger effect = lower value 0.983 | locus YER111C, strain swi4, stronger effect = lower value 0.979 | locus YER155C, strain BEM2, stronger effect = lower value 0.963 | locus YGL078C, strain dbp3, stronger effect = lower value 0.976 | locus YGL167C, strain pmr1, stronger effect = lower value 0.974 | locus YGL227W, strain vid30, stronger effect = lower value 0.96 | locus YGR135W, strain pre9, stronger effect = lower value 0.945 | locus YGR229C, strain SMI1, stronger effect = lower value 0.923 | locus YHR030C, strain SLT2, stronger effect = lower value 0.959 and 1.04 | locus YHR079C, strain IRE1 (second series), stronger effect = lower value 0.988 | locus YHR079C, strain IRE1, stronger effect = lower value 1.04 | locus YHR094C, strain hxt1, stronger effect = lower value 0.978 | locus YHR129C, strain ARP1, stronger effect = lower value 0.961 | locus YHR200W, strain rpn10, stronger effect = lower value 0.974 | locus YIL073C, strain SPO22, stronger effect = lower value 0.713 | locus YIL125W, strain kgd1, stronger effect = lower value 0.982 | locus YIR030C, strain dcg1, stronger effect = lower value 0.988 | locus YJL092W, strain hpr5, stronger effect = lower value 0.923 | locus YJL095W, strain BCK1, stronger effect = lower value 0.961 and 1.01 | locus YJL115W, strain asf1, stronger effect = lower value 0.932 | locus YJL129C, strain trk1, stronger effect = lower value 0.94 | locus YJL134W, strain LCB3, stronger effect = lower value 0.994 | locus YJL154C, strain vps35, stronger effect = lower value 0.964 | locus YJL168C, strain set2, stronger effect = lower value 0.986 | locus YJL187C, strain SWE1 (second series), stronger effect = lower value 0.96
active: locus YAL021C, strain ccr4, stronger effect = lower value 0.86 | locus YAL026C, strain drs2, stronger effect = lower value 0.802 | locus YAL030W, strain snc1, stronger effect = lower value 0.885 | locus YBL061C, strain skt5, stronger effect = lower value 0.899 | locus YBR009C, strain hhf1, stronger effect = lower value 0.671 | locus YBR023C, strain chs3, stronger effect = lower value 0.832 | locus YBR231C, strain swc5, stronger effect = lower value 0.562 | locus YBR279W, strain paf1, stronger effect = lower value 0.63 | locus YCL011C, strain gbp2, stronger effect = lower value 0.833 | locus YCL016C, strain dcc1, stronger effect = lower value 0.567 | locus YCL061C, strain MRC1, stronger effect = lower value 0.901 | locus YCL069W, strain vba3, stronger effect = lower value 0.757 | locus YDL134C, strain PPH21, stronger effect = lower value 0.823 | locus YDR069C, strain doa4, stronger effect = lower value 0.885 | locus YDR297W, strain sur2, stronger effect = lower value 0.856 | locus YDR318W, strain mcm21, stronger effect = lower value 0.809 | locus YDR334W, strain swr1, stronger effect = lower value 0.664 | locus YDR388W, stronger effect = lower value 0.919 | locus YDR392W, strain spt3, stronger effect = lower value 0.265 | locus YEL003W, strain gim4, stronger effect = lower value 0.624 | locus YEL061C, strain CIN8 (second series), stronger effect = lower value 0.787 | locus YER016W, strain bim1, stronger effect = lower value 0.672 | locus YER155C, strain BEM2 (second series), stronger effect = lower value 0.368 | locus YER167W, strain BCK2, stronger effect = lower value 0.86 | locus YFR010W, strain ubp6, stronger effect = lower value 0.863 | locus YGL086W, strain mad1, stronger effect = lower value 0.872 | locus YGL173C, strain kem1, stronger effect = lower value 0.715 | locus YGL240W, strain doc1, stronger effect = lower value 0.684 | locus YGL248W, strain PDE1, stronger effect = lower value 0.678 | locus YGL253W, strain hxk2, stronger effect = lower value 0.523 | locus YGR078C, strain PAC10, stronger effect = lower value 0.527 | locus YGR252W, strain gcn5, stronger effect = lower value 0.706 | locus YHR013C, strain ard1, stronger effect = lower value 0.506 | locus YHR027C, strain rpn1, stronger effect = lower value 0.872 | locus YHR142W, strain chs7, stronger effect = lower value 0.705 | locus YIL066C, strain RNR3, stronger effect = lower value 0.74 | locus YJL095W, strain BCK1 (second series), stronger effect = lower value 0.714 | locus YJL164C, strain tpk1, stronger effect = lower value 0.69 | locus YJL166W, strain qcr8, stronger effect = lower value 0.539 | locus YJL187C, strain SWE1, stronger effect = lower value 0.755
